NadD inh – blocks S. aureus nicotinate mononucleotide adenylyltransferase | 360,000 tested, 0.78% active | purified NadD enzyme, colorimetric absorbance read-out | AID 602399 | inhibition, % at 20 µM; in the data active = inhibition above about 26%
Vif inh – inhibitors of HIV Vif; HEK293T cells, Vif self-association by quenched fluorescence, imaging, 24 h; inhibition, % at 7.49 µM; 340,000 tested, 0.35% active; in the data active = inhibition above about 50%, passing the limit was not always enough
esBAF inh – SWI/SNF esBAF complex inhibition. reporter increase, % at 12.5 µM. 350,000 tested, 2% active. mouse ES cells, Bmi1-luciferase knock-in reporter, 24 h; 100% = twice the neutral-well signal; in the data active = activation above about 40%;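 also: 0% = median of the plate's neutral control wells and 100% = double that signal; a rise in the Bmi1 reporter signal indicates esBAF inhibition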
SKN-1 block – C. elegans SKN-1 inhibition; 360,000 tested, 0.49% active; C. elegans VP596 Pgst-4::GFP/RFP ratio, acrylamide-induced, 24 h; inhibition, % at 21.8 µM; AID 624304;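 active = interference check ratio from 0.5 to 1.5 plus GFP to RFP signal ratio inhibition reaching or exceeding a fixed threshold, cut at about 30% in these data, passing the limit was not always enough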
GRIN3A LBD mod – NR3A (human) ligand-binding domain modulation; 340,000 tested, 2.5% active; NR3A LBD differential scanning fluorimetry, Tm shift; 0% = protein alone, 100% = glycine-bound protein; AID 1259313; Tm shift relative to glycine control, % at 25 µM;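 active = melting temperature shift of at least 10% of the positive control shift, at one fixed dose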
SMARCA2 act – increases SMARCA2 function in MMTV reporter cells | MG213 cells, MMTV-luciferase reporter, dexamethasone, overnight | activation, % at 9.1 µM | 370,000 tested, 1% active | AID 652017; in the data active = activation above about 7.8%;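 also: 0% = vehicle wells and 100% = reference activator wells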
An asterisk follows results filed as active. Shown are actives, neighbours in structure and some others; about 5.2% of the full set was active somewhere.

How did Cc1ccc(/C=N/NC(=O)c2nn(C)cc2Cl)cc1 do in these assays?
NadD inh: -2; Vif inh: 1; SKN-1 block: 3; GRIN3A LBD mod: -7; SMARCA2 act: 4

What do the screens show for `CCCCCCCN(c1ccccc1)[C@@H]1C[C@H]2CCCC(=O)N3CC[C@@H](C1)[C@@H]23`?
NadD inh: 12; Vif inh: -9; esBAF inh: 1; SKN-1 block: 1; GRIN3A LBD mod: 19*; SMARCA2 act: 0

What do the screens show for `CCCn1c(=O)c2[nH]c(-c3ccc(OCC(=O)Nc4ccc(C#N)cc4)cc3)nc2n(CCC)c1=O`?
NadD inh: 6; Vif inh: 94*; esBAF inh: 1; SKN-1 block: 6; GRIN3A LBD mod: -1; SMARCA2 act: -3

Results for C[C@H]1CN([C@@H](C)CO)C(=O)c2cccc(NC(=O)NC3CCCCC3)c2O[C@H]1CN(C)Cc1ccc2c(c1)OCO2 ?
esBAF inh: 13

Results for N#Cc1ccc(Cn2ccnc2C(=O)Nc2ccccc2)cc1 ?
NadD inh: 2; Vif inh: 12; SKN-1 block: 18; GRIN3A LBD mod: 5; SMARCA2 act: -1

Results for COC(=O)c1c(NC(=O)COC(=O)c2ccc(O)cc2)sc2c1CCCCC2 ?
NadD inh: 14; Vif inh: -3; SKN-1 block: 3; GRIN3A LBD mod: 18*; SMARCA2 act: -2

Results for O=C(CSC1=NC(=O)C(c2ccccc2)C(=O)N1)Nc1cccc(Cl)c1 (stereo not given) ?
NadD inh: -6; Vif inh: -1; esBAF inh: 2; SKN-1 block: -12; GRIN3A LBD mod: -1; SMARCA2 act: 0

How did CCCNC(=O)N1C[C@H](C)[C@H](OC)CN(C)C(=O)c2ccc(NC(=O)C3CCC3)cc2OC[C@H]1C do in these assays?
esBAF inh: -4

What do the screens show for `CC(=C\c1ccccc1)/C=C1/SC(=O)N(CCCC(=O)Nc2ccc(C(=O)O)cc2)C1=O`?
NadD inh: 5; Vif inh: 13; esBAF inh: -51; SKN-1 block: -4; GRIN3A LBD mod: -1; SMARCA2 act: -5

Results for COc1ccc(S(=O)(=O)N(CC(=O)N2CCN(c3ccccc3OC)CC2)c2ccccc2)cc1 ?
NadD inh: 4; Vif inh: -26; esBAF inh: -2; SKN-1 block: 37*; GRIN3A LBD mod: -2

How did CC1=CC(=C(C#N)C#N)C=C(C)N1CCN1CCN(C(=O)Nc2ccc(Cl)c(Cl)c2)CC1 do in these assays?
NadD inh: 10; Vif inh: 5; esBAF inh: 2; SKN-1 block: -2; GRIN3A LBD mod: 18*; SMARCA2 act: -2

What do the screens show for `COc1cc(/C=C2\SC(=Nc3ccccc3OC)NC2=O)ccc1O`?
NadD inh: 5; Vif inh: 8; esBAF inh: 7; SKN-1 block: 10; GRIN3A LBD mod: -6; SMARCA2 act: 2

How did Brc1ccc2oc3c(N4CCOCC4)ncnc3c2c1 do in these assays?
NadD inh: 3; Vif inh: 2; esBAF inh: 48*; SKN-1 block: 11; GRIN3A LBD mod: -1; SMARCA2 act: 5

Results for CCOC(=O)Cc1c(C)nc2c(-c3cccc(Br)c3)cnn2c1C ?
NadD inh: -7; Vif inh: 1; SKN-1 block: 8; GRIN3A LBD mod: -3; SMARCA2 act: -3

How did N/C(=N\OC(=O)c1cccc2ccccc12)c1cccc([N+](=O)[O-])c1 do in these assays?
NadD inh: -7; Vif inh: -1; esBAF inh: 10; SKN-1 block: 9; GRIN3A LBD mod: 26*; SMARCA2 act: -1

Results for Cn1ccsc1=NC(=O)c1ccc(Cl)c([N+](=O)[O-])c1 ?
NadD inh: 3; Vif inh: 0; esBAF inh: 83*; SKN-1 block: 7; GRIN3A LBD mod: -1; SMARCA2 act: 4

Results for O=C(C[C@H]1CC[C@H](NC(=O)c2ccccn2)[C@H](CO)O1)NCc1cc(F)cc(F)c1 ?
esBAF inh: -7

How did CCCC(=O)Nc1ccc2c(c1)C(=O)N(C)[C@@H]1CC[C@@H](CC(=O)NCC(F)(F)F)O[C@H]1CO2 do in these assays?
esBAF inh: -1

Results for Cc1ccc2c(Cl)c(C(=O)NCC3CCCO3)sc2c1 (stereo not given) ?
NadD inh: 3; Vif inh: -1; SKN-1 block: 1; GRIN3A LBD mod: -2; SMARCA2 act: 5

Results for Cc1ccc(-c2csc(NC(=O)c3ccc(F)cc3)c2C(=O)O)cc1 ?
NadD inh: -2; Vif inh: -4; esBAF inh: 59*; SKN-1 block: 3; GRIN3A LBD mod: -7; SMARCA2 act: 3

How did COc1ccc(C(=O)Nc2sc(C)c(C)c2CN2CC(C)OC(C)C2)cc1 (stereo not given) do in these assays?
NadD inh: -1; esBAF inh: 72*; SKN-1 block: 4; GRIN3A LBD mod: 1; SMARCA2 act: 4

Results for OC(COc1ccc2ccccc2c1Br)Cn1cnc(-c2ccccc2)c1 (stereo not given) ?
NadD inh: -2; Vif inh: -2; SKN-1 block: 7; GRIN3A LBD mod: 14*; SMARCA2 act: -2

How did COc1ccc(N2CCN(Cc3nc(N)nc(Nc4ccc(C)c(Cl)c4)n3)CC2)cc1 do in these assays?
NadD inh: 1; Vif inh: -9; esBAF inh: -7; SKN-1 block: 36*; GRIN3A LBD mod: -3; SMARCA2 act: -4

How did O=C(N/C(=N\O)c1ccccc1)Nc1ccc(Cl)cc1 do in these assays?
NadD inh: -3; Vif inh: -4; SKN-1 block: 6; GRIN3A LBD mod: 23*; SMARCA2 act: 2

How did C/C=C\C=C/C(=O)Nc1cccc(C2=NOC3(C2)C[C@@H](C(N)=O)N(C(=O)/C=C/CC)C3)c1 (stereo not given in full) do in these assays?
NadD inh: 11; SKN-1 block: 9; GRIN3A LBD mod: -1

How did Cc1ccc2nc(-c3ccc(NS(=O)(=O)c4ccccc4)cc3)sc2c1 do in these assays?
NadD inh: 2; SKN-1 block: 8; GRIN3A LBD mod: 28*; SMARCA2 act: 1

Results for Cc1noc(C)c1NC(=O)Nc1ccc2c(c1)CC(=O)N([C@@H](C)CO)C[C@@H](C)[C@H](CN(C)CC1CC1)O2 ?
esBAF inh: 1

Results for C[n+]1c(-c2ccccc2)cc2c(=Cc3ccccc3)c3ccccc3n21 ?
NadD inh: 6; Vif inh: -16; SKN-1 block: 63; GRIN3A LBD mod: -6; SMARCA2 act: -8

What do the screens show for `CCN(CCn1cccn1)C(=O)c1cc(COc2cc(C)ccc2C)on1`?
NadD inh: -6; Vif inh: 5; esBAF inh: 70*; SKN-1 block: 8; GRIN3A LBD mod: 0; SMARCA2 act: 7

Results for Cn1cnc(S(=O)(=O)N[C@H]2CC[C@H](CC(=O)Nc3ccccc3)O[C@@H]2CO)c1 ?
esBAF inh: 0

Results for Oc1ccc(Cl)c2cccnc12 ?
NadD inh: 1; Vif inh: 0; esBAF inh: -3; SKN-1 block: -10; GRIN3A LBD mod: -1; SMARCA2 act: 1

Results for COc1cccc(-c2ccc([C@@H]3[C@@H](C#N)N(C(=O)Cc4ccccc4)[C@@H]3CO)cc2)c1 ?
esBAF inh: 2
